Bioassay records from PubChem.
Hits are enriched below; roughly 1.5% of the tested compounds scored in any of these assays.
MEX-5 binding – C. elegans MEX-5 TCR-2 RNA binding activity; AID 1832; Q9XUB2; MEX-5/FITC-TCR2 RNA binding, fluorescence polarization; active compounds read low; activity score (negative = inhibition of binding), % at 10 µM; 0.38% of 300,000 active;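 active means inhibition past about -25% in most replicates, and total fluorescence under double the plate's negative control median, limit read from the data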;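 further: 0% = DMSO and -100% = 5 µM competing unlabeled TCR2 RNA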
Target sequence (Q9XUB2 whole entry, looked up): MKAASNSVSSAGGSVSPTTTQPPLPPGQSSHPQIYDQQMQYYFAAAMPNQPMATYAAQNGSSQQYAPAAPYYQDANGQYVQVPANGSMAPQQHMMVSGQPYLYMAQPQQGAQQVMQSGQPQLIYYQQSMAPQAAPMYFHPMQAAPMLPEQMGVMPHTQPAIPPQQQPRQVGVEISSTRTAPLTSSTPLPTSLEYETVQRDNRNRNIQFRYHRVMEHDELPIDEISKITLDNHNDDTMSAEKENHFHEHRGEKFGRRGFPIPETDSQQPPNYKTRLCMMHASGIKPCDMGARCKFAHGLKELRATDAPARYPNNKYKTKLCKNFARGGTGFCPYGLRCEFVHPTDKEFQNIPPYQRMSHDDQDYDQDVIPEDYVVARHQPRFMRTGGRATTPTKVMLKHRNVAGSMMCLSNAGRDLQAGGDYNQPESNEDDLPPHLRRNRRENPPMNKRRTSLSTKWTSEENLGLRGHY
E coli Lon inh – E. coli protease La inhibition. purified E. coli Lon protease, fluorescence polarization. P0A9M0. inhibition, % at 7.94 µM. AID 602123. 0.42% of 360,000 active; in the data active means inhibition above about 13%, passing the limit was not always enough;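 further: 0% = enzyme with probe and DMSO and 100% = no enzyme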
Bcl-xL primary – blocks human Bcl-xL binding to Bim BH3 peptide; GST-Bcl-xL / FITC-Bim BH3 peptide fluorescence polarization; inhibition, % at 10.9 µM; 0.7% of 320,000 active; AID 2129;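 active means inhibition above the mean of all tested compounds plus 3 SD, cutoff set per campaign, cut at about 30% in these data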;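 further: 0% = DMSO wells and 100% = unlabeled Bim-BH3 peptide competitor; inhibitors lower millipolarization by displacing the labeled peptide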
EBV gp42 block – EBV gp42 inhibition; inhibition, % (tested at 21.74 µM); Q1HVG2; 0.42% of 220,000 active; Fluorescence polarization binding assay, mP read-out; in the data active means inhibition above about 50%
GLD-1 TGE inh – GLD-1-TGE RNA interaction inhibition (C. elegans) | purified GLD-1 + fluorescein TGE RNA, fluorescence polarization | inhibition, % at 5.96 µM | 0.44% of 320,000 active | AID 2280;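 active means percent inhibition above a per-plate cutoff, the plate mean of test compounds plus 3 SD, cut at about 30% in these data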;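 further: 0% = DMSO wells with GLD-1 and probe and 100% = wells lacking GLD-1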
MCL1-BIM inh – disrupts human MCL1 binding to BIM-BH3 peptide | GST-MCL1 / FITC-Bim-BH3 fluorescence polarization | inhibition, % at 10.9 µM | 0.68% of 320,000 active;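 active means inhibition above the mean inhibition of all tested compounds plus 3 SD, set per campaign, cut at about 40% in these data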;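 further: 0% = DMSO wells and 100% = unlabeled Bim-BH3 peptide control; higher means more loss of mP so more displacement of Bim peptide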
Bcl-xL conf – Bcl-xL (human) inhibition, MCL1 counter-screen confirmation. shares compounds with MCL1-BIM inh. GST-Bcl-xL / FITC-Bim BH3 peptide FP binding. inhibition, % at 10.9 µM. 54% of 1,700 active. AID 2166;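 active means inhibition above a cutoff equal to the mean inhibition of all tested compounds plus 3 SD, cut at about 30% in these data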;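 further: 0% = DMSO wells and 100% = unlabeled Bim BH3 control peptide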
MCL1 inh confirm – confirmation of human MCL1 and BIM-BH3 interaction inhibitors. shares compounds with MCL1-BIM inh. GST-MCL1 / FITC-Bim-BH3 fluorescence polarization. inhibition, % at 10.9 µM. 61% of 1,700 active;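 active means inhibition above the average of all tested compounds plus 3 SD, cut at about 40% in these data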;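 further: 0% = DMSO wells and 100% = unlabeled Bim-BH3 control peptide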
The depositor's hits bear a star.

Cc1ccc(NC(=O)c2cc(C)nn2-c2ccccc2)cc1 was read as MEX-5 binding 0, E coli Lon inh -3, Bcl-xL primary active, EBV gp42 block 4, GLD-1 TGE inh 161*, MCL1-BIM inh active, Bcl-xL conf 12 and MCL1 inh confirm -1.
Screening CCCn1c(SCC(=O)Nc2nc3c(s2)CCCC3)nc2c1c(=O)n(C)c(=O)n2C returned MEX-5 binding 0, E coli Lon inh -2, Bcl-xL primary 1, EBV gp42 block -11, GLD-1 TGE inh 3 and MCL1-BIM inh -6.
Cc1oc(C(N)=O)nc1-c1ccccc1 was read as MEX-5 binding 1, E coli Lon inh 9, Bcl-xL primary 9, EBV gp42 block -3, GLD-1 TGE inh 2, MCL1-BIM inh 48*, Bcl-xL conf 6 and MCL1 inh confirm 11.
`O=[N+]([O-])c1ccccc1/C=N\Nc1nccs1` gave MEX-5 binding -4, E coli Lon inh -8, Bcl-xL primary 10, GLD-1 TGE inh -1 and MCL1-BIM inh 6.
Screening O=C(CN1C(=O)/C(=C\c2ccco2)SC1=S)Nc1ccc(O)cc1C(=O)O returned MEX-5 binding -11, E coli Lon inh -25, Bcl-xL primary 46*, GLD-1 TGE inh -1, MCL1-BIM inh 76*, Bcl-xL conf 23 and MCL1 inh confirm 38.
`COc1ccc2nc(NC(=S)NC(=O)c3ccco3)sc2c1` gave MEX-5 binding 0, E coli Lon inh -6, Bcl-xL primary 9, EBV gp42 block 5, GLD-1 TGE inh 5 and MCL1-BIM inh 3.
For CCOC(=O)N1CCC(Nc2c(NCCN3CCN(Cc4ccccc4)CC3)c(=O)c2=O)CC1 the results were MEX-5 binding -1, E coli Lon inh -12, Bcl-xL primary 0, EBV gp42 block -21, GLD-1 TGE inh 9 and MCL1-BIM inh -1.
For Cc1ccc2[nH]c3c(c2c1)CN(C(=O)CN1CCN(c2ccccn2)CC1)CC3 the results were MEX-5 binding -10, E coli Lon inh 3, Bcl-xL primary 66*, EBV gp42 block 15, GLD-1 TGE inh 38*, MCL1-BIM inh 58*, Bcl-xL conf 13 and MCL1 inh confirm 15.
COc1cccc(OC)c1C(=O)Nc1ccc(NC(=O)c2ccco2)cc1 was read as MEX-5 binding -1, E coli Lon inh -7, Bcl-xL primary 4, EBV gp42 block 3, GLD-1 TGE inh -6 and MCL1-BIM inh 2.
Nc1ccc2nc(-c3ccccc3)c(-c3ccccc3)nc2c1 was read as MEX-5 binding -40*, E coli Lon inh 13, Bcl-xL primary 49*, GLD-1 TGE inh 73*, MCL1-BIM inh 60*, Bcl-xL conf 63* and MCL1 inh confirm 54*.
`COc1ccc(-c2cn[nH]c2-c2ccc(OCc3ccccc3F)cc2O)cc1OC` gave MEX-5 binding -1, E coli Lon inh 5, Bcl-xL primary 0, EBV gp42 block 2, GLD-1 TGE inh 0 and MCL1-BIM inh 2.
Screening COC(=O)Cc1cc(=O)n2[nH]cnc2n1 returned MEX-5 binding 0, E coli Lon inh 5, Bcl-xL primary 14, EBV gp42 block -17, GLD-1 TGE inh 13 and MCL1-BIM inh 16.
For COc1ccc(/C=N/NC(=O)COc2ccc3ccccc3c2)c(C(=O)O)c1OC the results were MEX-5 binding 0, E coli Lon inh 3, Bcl-xL primary 0, EBV gp42 block 2, GLD-1 TGE inh 7 and MCL1-BIM inh -2.
Screening CC(C)(C)OC(=O)NCCCCC1=CC2=CC(=O)C(C)(OC(=O)c3cnc4ccccc4n3)C(=O)C2=CO1 (stereo not given) returned MEX-5 binding -28*, Bcl-xL primary 59*, GLD-1 TGE inh 89*, MCL1-BIM inh 58*, Bcl-xL conf 39* and MCL1 inh confirm 52*.
`COCCN(C(=S)Nc1ccccc1OC)C(C)c1cccs1` (stereo not given) gave MEX-5 binding -1, E coli Lon inh -11, Bcl-xL primary 4, EBV gp42 block -2, GLD-1 TGE inh -2 and MCL1-BIM inh 2.
Oc1ccc(N=C/C=C/c2ccc(Br)cc2)cc1-c1nc2ccccc2s1 was read as MEX-5 binding 3, Bcl-xL primary 46*, EBV gp42 block 1, GLD-1 TGE inh 20, MCL1-BIM inh 48*, Bcl-xL conf 27 and MCL1 inh confirm 19.
`CN(C)c1ccc(/C=C/c2cc[n+]([O-])cc2)cc1` gave MEX-5 binding inconclusive, Bcl-xL primary 101*, EBV gp42 block 5, GLD-1 TGE inh 52*, MCL1-BIM inh 109*, Bcl-xL conf 89* and MCL1 inh confirm 100*.
CN1CCc2c(sc3c2C(=O)NC(c2ccccc2)N3)C1 (stereo not given) was read as MEX-5 binding -10, E coli Lon inh -64, Bcl-xL primary 41*, EBV gp42 block -57, GLD-1 TGE inh 5 and MCL1-BIM inh 34.
COc1cc(C2C3CN(C)CC=C3C(C#N)=C(N)C2(C#N)C#N)ccc1OC(C)C (stereo not given) was read as MEX-5 binding -30*, E coli Lon inh 9, Bcl-xL primary 60*, EBV gp42 block 10, GLD-1 TGE inh 12, MCL1-BIM inh 66*, Bcl-xL conf 21 and MCL1 inh confirm 27.
For CCCCC1=CC2=C(c3ccco3)C(=O)C(C)(OC(=O)c3ccc(OC)cc3)C(=O)C2=CN1CCCOC(C)C (stereo not given) the results were MEX-5 binding 0, E coli Lon inh -2, Bcl-xL primary 63*, EBV gp42 block 17, GLD-1 TGE inh 51*, MCL1-BIM inh 65*, Bcl-xL conf 72* and MCL1 inh confirm 91*.
CCC1(C)Cc2c(sc3nc(SC)[nH]c(=S)c23)CO1 (stereo not given) was read as MEX-5 binding -9, Bcl-xL primary 50*, GLD-1 TGE inh 32*, MCL1-BIM inh 57*, Bcl-xL conf 22 and MCL1 inh confirm 25.
CN1c2cccc3cccc(c23)N(C)C1(C)C was read as MEX-5 binding 1, E coli Lon inh 10, Bcl-xL primary 10, EBV gp42 block -20, GLD-1 TGE inh -6 and MCL1-BIM inh 7.
CCOc1ccc(C(=O)Nc2nc3ccccc3[nH]2)cc1OCC was read as MEX-5 binding -2, E coli Lon inh -14, Bcl-xL primary 20, EBV gp42 block 7, GLD-1 TGE inh 14 and MCL1-BIM inh 5.
